# ST2 inh = IL1RL1 inhibition; AlphaLISA ST2-Fc/biotin-IL-33 interaction, 1 h; AID 1259354; inhibition, % for hits at 17 µM; hit rate 2.3% among 78,000; in the data active = inhibition above about 30%
# Target sequence (Q01638 whole entry, looked up): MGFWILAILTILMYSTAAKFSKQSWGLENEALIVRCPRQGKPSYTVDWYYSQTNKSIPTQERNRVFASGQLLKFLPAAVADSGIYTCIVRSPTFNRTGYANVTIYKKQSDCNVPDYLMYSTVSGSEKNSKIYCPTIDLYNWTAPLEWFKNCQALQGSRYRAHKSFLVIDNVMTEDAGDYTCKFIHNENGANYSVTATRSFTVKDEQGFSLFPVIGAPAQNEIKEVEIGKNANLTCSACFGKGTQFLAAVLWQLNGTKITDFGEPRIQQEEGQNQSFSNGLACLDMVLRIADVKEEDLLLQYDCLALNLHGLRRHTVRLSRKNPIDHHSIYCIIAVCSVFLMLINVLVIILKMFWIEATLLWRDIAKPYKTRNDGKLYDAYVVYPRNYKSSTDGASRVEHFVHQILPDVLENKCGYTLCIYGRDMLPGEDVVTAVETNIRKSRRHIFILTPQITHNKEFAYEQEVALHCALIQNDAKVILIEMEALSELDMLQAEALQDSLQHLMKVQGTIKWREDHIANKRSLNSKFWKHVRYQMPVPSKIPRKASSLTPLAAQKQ
# Numbers without * were called inactive; i = inactive; ! = not active in a repeat. This excerpt belongs to a sample that is enriched for hits.
SMILES,ST2 inh
CCNc1nc(NCC)nc(OCCNS(=O)(=O)c2ccc(C)cc2)n1,i
Cc1nc(SCC(=O)N2CCc3ccccc32)c2c(=O)n(C)c(=O)n(C)c2n1,i
COc1ccc(NC(=O)C(Cc2ccccc2)N2C(=O)c3ccccc3C2=O)cc1 (configuration not stated),i
CCOc1ccc(Br)cc1/C=C1\NC(=O)N(Cc2ccc(Cl)cc2)C1=O,i
CC1=C(C(=O)Nc2cccc(C)n2)C(c2cccc(Cl)c2Cl)C2=C(CCCC2=O)N1 (configuration not stated),i
CCc1nc(C)cn1S(=O)(=O)c1cc(C)c(Br)cc1C,i
CCOc1ccc(NC(=O)CSc2nc3c(c(=O)n2-c2ccc(C)cc2)SCC3)cc1,i
O=C(Nn1cnnc1)c1ccccc1Cl,56.0%*
CCc1ccc(S(=O)(=O)N=C2C=C(Nc3ccc(O)cc3)C(=O)c3ccccc32)cc1,91.0%*
Cc1ccc(CNS(=O)(=O)NCc2ccccc2)c(F)c1F,i
Cc1ccc(CSC2=NCCN2C(=O)C2CCCCC2)cc1,i
Cc1ccc(C)c(N2CCN(Cc3ccc(-c4ccccc4[N+](=O)[O-])o3)CC2)c1,38.0%*
NCCC(c1ccccc1)c1ccco1 (configuration not stated),i
COc1ccc(-n2c(=O)[nH]c3cc(C(=O)O)ccc3c2=O)cc1OC,i
O=C1NC(=Nc2ccccc2)SC1Cc1ccccc1 (configuration not stated),i
O=C(Nc1ccccc1Cl)NC1CCCCC1,i
CC1CN(C)C(C)c2c1oc1ccc([N+](=O)[O-])cc21 (configuration not stated),43.0%*
COc1cc([N+](=O)[O-])ccc1NC(=O)COc1ccc(Br)cc1C,i
Cc1ccc(S(=O)(=O)N2CCCCC2)cc1[N+](=O)[O-],i
CCOC(=O)Nc1ccc(C(C)CC)cc1 (configuration not stated),i
CC1=C(C(=O)Nc2ccc(C)cc2C)C(c2cccs2)n2nnnc2N1 (configuration not stated),i
CN1[C@@H](CCC(=O)NCc2ccc(F)cc2)CNC(=O)[C@@H]2[C@H]1CCN2Cc1ccccc1,i
COc1ccc(C2CC(=O)C3=C(C2)Nc2ccccc2NC3c2ccccc2[N+](=O)[O-])cc1OC (configuration not stated),i
c1ccc(-c2nnc(-c3cccnc3)o2)cc1,i
COc1ccc(C2CC(c3ccc(C)cc3)=NN2S(=O)(=O)c2ccccc2)cc1 (configuration not stated),i
SMILES,ST2 inh
O=C1C2C3c4ccccc4C(c4ccccc43)C2C(=O)N1c1ccc2c(c1)OCO2 (configuration not stated),i
COc1ccc([N+](=O)[O-])cc1NC(=O)Cc1ccc(Br)cc1,i
CC(=O)c1ccc(N2CN=c3s/c(=C\c4ccc(I)o4)c(=O)n3C2)cc1,i
O=[N+]([O-])c1ccc(CN2C[C@H](O)C[C@H]2c2nc(-c3ccc(C(F)(F)F)cc3)no2)cc1,i
O=C(O)c1ccccc1N=Cc1nc(-c2ccccc2F)oc1O,i
CCC(=O)c1ccccc1NC(=O)c1ccccc1Br,i
Oc1oc(-c2ccccc2F)nc1C=Nc1cc(Cl)c(Cl)cc1Cl,i
Cc1cccc(C(=O)n2nc(C)c(Sc3ccc([N+](=O)[O-])cc3)c2C)c1,30.0%*
Cc1cc(C)c(S(=O)(=O)N2CCCCC2)cc1S(=O)(=O)N1CCCCC1,i
O=C(c1ccco1)N1CCN(Cc2cccn2-c2ncccn2)CC1,i
O=C(NCc1cccnc1N1CCOCC1)c1ccco1,i
CC(C)Cc1ccc(S(=O)(=O)Nc2ccccc2)cc1,i
O=c1cc(O)n(-c2ccccc2)[nH]1,i
COC(=O)c1nc2n(n1)C(c1ccccc1Cl)C(C(=O)OC1CCCCC1)=C(C)N2 (configuration not stated),i
Cc1cccc(C)c1NC(=O)c1ccco1,i
Oc1oc(-c2ccc(Br)cc2)nc1C=Nc1ccc(Cl)cc1Cl,i
c1ccc(N2CCN(c3ncnc4nc[nH]c34)CC2)cc1,i
COc1ccc(NC2CC(=O)N(c3cccc(Cl)c3)C2=O)cc1 (configuration not stated),i
COc1ccc2cc3cc(C(=O)Nc4cccc(SC)c4)oc3nc2c1,34.0%*!
O=c1oc2ccccc2c(O)c1C=Nc1cccc(C(F)(F)F)c1,i
COC(=O)C1=C(NC(=O)c2ccccc2F)CCS1,39.0%*
Cc1sc2ncnc(Nc3ccccc3Cl)c2c1C,i
COc1ccc(C2SCC(=O)N2c2ccccc2)cc1 (configuration not stated),i
CCOc1ccc(S(=O)(=O)N=C2C=C(Nc3ccc(O)cc3)C(=O)c3ccccc32)cc1,84.0%*
O[C@@H]1C[C@@H](c2nc(-c3ccncc3)no2)N(Cc2ccc(-c3ccccn3)cc2)C1,33.0%*
SMILES,ST2 inh
Cc1ccc(-c2[nH]c3ccccc3c2C(C[N+](=O)[O-])c2ccco2)cc1 (configuration not stated),i
Nc1cccc2c1C(=O)N(c1ccc(O)cc1)C2=O,i
COc1ccc(NC(=O)CS(=O)(=O)c2cn(C)c3ccccc23)cc1,i
Cn1c(=O)c2c(nc(N3CCCCC3)n2Cc2c(Cl)cccc2Cl)n(C)c1=O,31.0%*
CCOc1ccccc1C1C(C(=O)OCCOC)=C(C)NC2=C1C(=O)CC(C)(C)C2 (configuration not stated),i
N#Cc1ccccc1-c1nc2c3c(c(N)ccc3n1)C(=O)c1ccccc1-2,42.0%*
COc1ccc2cc3cc(C(=O)Nc4ccc(F)cc4F)sc3nc2c1,35.0%*
COc1ccc(C(=O)N2C[C@@H]3C[C@H](C2)c2ccc(-c4ccccc4CN(C)C)c(=O)n2C3)cc1,i
Cc1ccc2oc(-c3ccc(NC(=O)c4ccccc4Cl)cc3O)nc2c1,i
COCC(=O)N1CCCN(C(=O)CC2C=CCC2)CC1 (configuration not stated),i
N=C1S/C(=C\c2ccccc2F)C(=O)N1c1ccc2c(c1)OCO2,i
Cc1cccc(NC(=O)c2cc3ccccc3oc2=O)c1C,i
COc1ccc(C(=O)Nc2ccc3nn(-c4ccc(F)cc4)nc3c2)cc1OC,i
Cc1cc(N(C)Cc2nc3ccsc3c(=O)[nH]2)nc(-c2cccnc2)n1,i
COc1ccc(/C=C2\SC(=O)N(CCCC(=O)N3CCOCC3)C2=O)cc1OC,i
CN1CCN([C@H]2[C@@H]3OC[C@@H](O3)[C@@H](NC(=O)Nc3ccccc3)[C@@H]2O)CC1,35.0%*
CCN1CCN(c2nc3c(c(=O)n(C)c(=O)n3C)n2CCSc2nc3ccccc3o2)CC1,i
CCOC(=O)CCNC(=O)N1CC[C@@H]2CC[C@H](C1)N2C,i
Cc1ccc2c(c1)c1c(n2CCN2C(=O)c3ccccc3C2=O)C(=O)CCC1,i
CC1=CN2C(=NC(=O)CC2(C)C(=O)NCCCN(CC(C)C)CC(C)C)C=C1 (configuration not stated),i
Cn1c(NC(=O)c2ccc(Cl)cc2)nc2ccccc21,i
CC(=O)N(c1ccc2oc(=O)sc2c1)S(=O)(=O)c1ccc(Cl)cc1,i
CCCOc1ccc(C(=O)Nc2ccccc2[N+](=O)[O-])cc1,39.0%*

# Screening data (PubChem BioAssay)
